# Assay outcomes as filed in PubChem BioAssay.
# Compounds with a hit are over-represented: about 17% of the library has one in this group of screens.
# HT1080-NT tox: kills 2HG-producing HT-1080-NT fibrosarcoma cells. HT-1080-NT fibrosarcoma viability, CellTiter-Glo ATP luminescence, 48 h. Potency, µM (highest dose often 46.1 µM), for inactives: at the top dose activity, negative = less viability, actives largely listed as cytotoxic. 360,000 compounds, 1.6% hits;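 also: NT is the 2HG producing partner of a matched IDH1 knockdown line; 0% = DMSO-treated cells and -100% = media-only wells without cells; nearly all actives have a fitted effect of over 55% in size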
#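 Fibrosarcoma NT cells, 750 per well in 5% FBS RPMI, were exposed to compound for 48 hours. Viability: CellTiter-Glo luminescence.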
# DT40 TDP1 CPT: DT40-hTDP1 cell growth loss with CPT; chicken DT40 Tdp1-/-;hTDP1 cells + 20 nM CPT, ATP luminescence, 48 h; Potency, µM (doses to about 46.2 µM), without a hit: at the highest dose activity change, negative = growth inhibition, usual class: inhibitors; 420,000 compounds, 12% hits; also: % is scaled to controls: 0 for no effect and ±100 for the full control effect; nearly all actives have a fitted effect of over 55% in size
#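 Cell growth measured by CellTiter-Glo luminescence after a minimum 48 h, 37 C compound exposure with 20 nM CPT in Tdp1-knockout DT40 cells stably expressing hTDP1, seeded 400/well; qHTS titration format.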
# HT1080 IDH1KD tx: toxicity to HT-1080 IDH1 knockdown cells (counter line); AID 686971; HT-1080 IDH1 knockdown viability, ATP luminescence, 48 h; 360,000 compounds, 2% hits; Potency, µM (highest dose often 46.1 µM), without a hit: at the highest dose activity, negative = toxicity, actives largely listed as cytotoxic;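 also: 0% = DMSO wells and -100% = cell-free medium wells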
#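 IDH1KD HT-1080 cells, 750/well, RPMI + 5% FBS; compound pinned after 2 h settling; 48 h, 37 °C; CellTiter-Glo luminescence; % activity normalised to DMSO and no-cell wells; curves fitted, classed by r2 and efficacy.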
# DT40 TDP1 no CPT: qHTS for Inhibitors of human tyrosyl-DNA phosphodiesterase 1 (TDP1): qHTS in cells in absence of CPT; DT40 Tdp1-/- hTDP1 cells, no CPT, ATP luminescence, 48 h; Potency, µM (series often up to 46.2 µM), inactives show at the highest dose activity change, negative = growth inhibition, hits mostly inhibitors; 420,000 compounds, 15% hits; AID 686978, 2013; also: % is scaled to controls: 0 for no effect and ±100 for the full control effect; nearly all actives have a fitted effect of over 55% in size
#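 Chicken DT40 Tdp1-/- cells complemented with human TDP1, screened without camptothecin (DMSO vehicle only), 400 cells/well. Compounds pin-transferred, cells incubated at 37 °C for at least 48 hr. Growth read as ATP-dependent luminescence (CellTiter-Glo, 30 min at RT).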
# HepG2 tox: counter-screen for TGF-b inhibitors: cytotoxicity in HepG2 cells. HepG2 CAGA-GFP viability, ATP luminescence, 18 h. Potency, µM (series often up to 46.1 µM), for the others: at the top dose activity change, negative = cytotoxicity, actives largely listed as cytotoxic. 410,000 compounds, 0.76% hits. AID 588856
#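 HepG2 CAGA-GFP cells (1000/well, DMEM with 1% FBS) received compound, then TGF-beta at 500 pg/mL final, and were incubated 18 hours at 37 degrees C. Viability was read by CellTiter-Glo luminescence. Media-only wells were set as complete cell-killing and DMSO as no toxicity.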
# TGFb SMAD3 inh: TGF-b pathway inhibition | Potency, µM (series often up to 46.1 µM), for the others: at the top dose activity, negative = inhibition, actives largely listed as inhibitors | HepG2 CAGA-GFP TGF-b/SMAD3 reporter, GFP fluorescence, 18 h; TGF-beta stimulated, 500 pg/mL final | 410,000 compounds, 1.2% hits | AID 588855; also: % is scaled to controls: 0 for no effect and ±100 for the full control effect; nearly all actives have a fitted effect of over 65% in size
#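 HEPG2 CAGA-GFP cells (1000/well, DMEM with 1% FBS) were pre-incubated 2 h at 37 degrees C, given compound by pin tool, then stimulated with TGF-beta at 500 pg/mL final for 18 h before per-cell GFP fluorescence imaging.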
# Starred values were filed as active, the others as inactive; ? = inconclusive; . = no result shown; [ ] = remark or other dose. Calls follow the shape of the dose curve; as a rule, active = well fitted curve in the direction sought with a large enough effect; inconclusive = small, poorly fitted or top-dose-only effect, or another doubt; inactive = no such curve, though single readings can be large; an effect the other way counts as inactive or inconclusive. Potency is read from the fitted curve at half-maximal effect.
SMILES,HT1080-NT tox,DT40 TDP1 CPT,HT1080 IDH1KD tx,DT40 TDP1 no CPT,HepG2 tox,TGFb SMAD3 inh
O=C1NCN(c2ccccc2)C12CCN(C(c1cccc3ccccc13)c1nnnn1C1CCCCC1)CC2 (configuration not stated),?,23.1µM*,1.3%,?,0.8%,?
CCOC(=O)C(O)(c1ccc(NC(=O)NC2CCCCC2)cc1)C(F)(F)F (configuration not stated),-3.5%,-24.1%,?,?,-24.4%,27.7%
COC(=O)C1=C(c2ccc(C(C)=O)cc2)C[C@@H]2CC[C@H]1N2C(=O)NC1CCCCC1,0.4%,?,-4.5%,?,-1.8%,-2.6%
OCC1OC(O)CC(O)C1O (configuration not stated),15.9%,3.1%,14.4%,-4.0%,3.0%,11.7%
CCCCn1c(=O)c(C(=O)NCc2ccco2)c(O)c2ccccc21,0.2%,?,19.4%,?,-4.9%,-13.0%
COC(=O)c1ccc(NC(=O)CSc2nc3ccc(N4C(=O)C5C6C=CC(C6)C5C4=O)cc3s2)cc1 (configuration not stated),-28.7%,20.6µM*,?,18.4µM*,-39.3%,-6.5%
CCCOC(=O)c1ccc(-[n+]2c(-c3ccccc3)cc(-c3ccccc3)cc2-c2ccccc2)cc1,20.6µM*,1.16µM*,11.6µM*,1.16µM*,-40.7%,?
CNC(=O)Oc1ccc(-c2cn3cc(C)ccc3n2)cc1,-11.2%,?,-28.8%,11.6µM*,-61.3%,-25.9%
CC(C)CN(CC(C)C)c1ccc(C=C2C(=O)NC(=S)NC2=O)cc1[N+](=O)[O-],-2.3%,?,-8.8%,20.6µM*,-14.2%,?
COC(=O)[C@@]1(C)[C@H]2C(=O)N(Cc3ccccc3)C(=O)[C@H]2[C@H]2CN=C(SCc3ccc(Cl)cc3)N21,4.5%,?,-4.3%,?,-20.0%,-15.7%
COC(=O)[C@@H]1C[C@@]1(C)[C@@H](NP(=O)(c1ccccc1)c1ccccc1)c1ccccc1,-5.3%,?,7.3%,20.6µM*,0.4%,2.6%
NCC[C@H](O)C(=O)N[C@@H]1C[C@H](N)[C@@H](O[C@H]2O[C@H](CN)[C@@H](O)[C@H](O)[C@H]2N)[C@H](O[C@@H]2O[C@H](CO)[C@@H](O)[C@H]2O)[C@H]1O,.,-3.9%[21.1 µM],.,-0.8%[21.1 µM],.,.
CC(=O)O[C@H]1[C@H]2O[C@]23[C@@H]2CC[C@]4(O)C[C@@H](O)CC[C@]4(C)C2CC[C@]3(C)[C@H]1c1ccc(=O)oc1 (some centres not stated),0.82µM*,6.51µM*,0.0146µM*,3.66µM*,-60.1%,3.55µM*
Cc1ccc2c(C)c3ccc4ccccc4c3c[n+]2c1,-29.4%,3.66µM*,23.1µM*,4.61µM*,-8.9%,?
COC(=O)C1=C(c2ccc(F)cc2OCc2ccccc2)C[C@@H]2CC[C@H]1N2C(=O)NC1Cc2ccccc2C1,-9.5%,?,-12.9%,25.9µM*,-11.9%,-21.2%
O=C1/C(=C/c2cc([N+](=O)[O-])ccc2Cl)N2CCC1CC2,-1.8%,18.4µM*,-0.2%,16.4µM*,-14.4%,-2.6%
CCCCCn1c(=O)c(C(=O)NCc2ccco2)c(O)c2ccccc21,2.6%,?,10.7%,16.4µM*,4.2%,47.7%
CCCCn1c(O)c(C(C)=Nc2ccc(OCC)cc2)c(=O)[nH]c1=O,-2.1%,18.4µM*,-6.6%,23.1µM*,2.5%,-12.4%
CCS(=O)CCSP(=O)(OC)OC (configuration not stated),.,11.6%,.,-5.2%,.,.
COc1cc(/C=C/[N+](=O)[O-])ccc1OC(=O)c1cccnc1,-4.0%,3.26µM*,-3.5%,2.31µM*,5.6%,-3.2%
COC(=O)C1=C(c2ccc(C(C)=O)cc2)C[C@@H]2CC[C@H]1N2C(=O)NCCO,21.5%,6.1%,8.7%,0.0%,2.1%,-0.8%
COP(=O)(OC)Oc1ccc(C(O)C(Cl)(Cl)Cl)cc1 (configuration not stated),15.9%,17.4%,3.9%,-7.4%,8.5%,-8.9%
CCN(CC)c1ccc(C=C2C(=O)NC(=S)NC2=O)cc1,?,?,?,14.6µM*,15.8µM*,17.8µM*
C/C=C(\CC)C(=O)NC(N)=O,.,7.3%,.,-13.1%,.,.
Oc1cccc2cccnc12,.,3.26µM*,.,2.59µM*,5.62µM*,3.55µM*
O=Cc1ccccc1,.,3.9%,.,16.4%,13.9%,?
C[C@]12CCC3C(CC[C@]4(O)CC(O)CC[C@@]34C=O)[C@]1(O)CCC2C1=CC(=O)OC1 (some centres not stated),.,10.2%,.,-20.9%,.,.
COc1cc(OC)cc(-n2nc(C(=O)N3CCC4(CC3)OCCO4)c3ccccc3c2=O)c1,0.3%,-19.1%,4.5%,-29.2%,-14.7%,?
CC1=CC(=O)OC2CC3OC4C[C@@H](C)C5OC6CC7O[C@]8(C)C/C=C\C9OC%10CC%11OC(CC(C)C%12OCCO%12)CC(O)[C@]%11(C)OC%10CC9OC8C[C@]7(C)O[C@]6(C)CCC5OC4C[C@]3(C)OC12 (some centres not stated),0.0%,29.1µM*,9.6%,?,-1.7%,5.9%
